TDP1 cell noCPT: qHTS for Inhibitors of human tyrosyl-DNA phosphodiesterase 1 (TDP1): qHTS in cells in absence of CPT | DT40 Tdp1-/- hTDP1 cells, no CPT, ATP luminescence, 48 h | Potency, µM (series often up to 46.2 µM), usual class: inhibitors | 15% of 420,000 active | AID 686978, 2013; also: nearly all actives have a fitted effect of over 55% in size
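Growth kinetics read by CellTiter-Glo luminescence after ≥48 hr at 37 °C. Cells: DT40 Tdp1-/- stably carrying human TDP1, 400 per well, compound exposure in the absence of CPT (DMSO vehicle).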
HT1080 IDH1KD tx: HT-1080 IDH1 knockdown cell toxicity (counter line); HT-1080 IDH1 knockdown viability, ATP luminescence, 48 h; Potency, µM (top dose mostly 46.1 µM), actives largely listed as cytotoxic; 2% of 360,000 active; AID 686971
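In this qHTS, HT-1080 cells depleted of IDH1 are exposed for 48 h at 37 °C to compound titrations. Toxicity is scored from CellTiter-Glo luminescence, with DMSO as full viability and medium alone as none.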
HT1080NT lethal: kills 2HG-producing HT-1080-NT fibrosarcoma cells. HT-1080-NT fibrosarcoma viability, CellTiter-Glo ATP luminescence, 48 h. Potency, µM (highest dose often 46.1 µM), most hits filed as cytotoxic. 1.6% of 360,000 active;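 also: NT is the 2HG producing partner of a matched IDH1 knockdown line; nearly all actives have a fitted effect of over 55% in size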
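A 48-hour cytotoxicity screen used HT-1080-NT cells plated 2 hours before compound delivery. ATP-based CellTiter-Glo luminescence measured viability, normalized to DMSO and no-cell controls.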
12-LOX inh: inhibitors of human 12S-lipoxygenase ALOX12; P18054; purified 12hLO, xylenol orange hydroperoxide absorbance; Potency, µM (doses to about 108 µM), most hits filed as inhibitors; 1.1% of 580,000 active
Target sequence (P18054 whole entry, looked up): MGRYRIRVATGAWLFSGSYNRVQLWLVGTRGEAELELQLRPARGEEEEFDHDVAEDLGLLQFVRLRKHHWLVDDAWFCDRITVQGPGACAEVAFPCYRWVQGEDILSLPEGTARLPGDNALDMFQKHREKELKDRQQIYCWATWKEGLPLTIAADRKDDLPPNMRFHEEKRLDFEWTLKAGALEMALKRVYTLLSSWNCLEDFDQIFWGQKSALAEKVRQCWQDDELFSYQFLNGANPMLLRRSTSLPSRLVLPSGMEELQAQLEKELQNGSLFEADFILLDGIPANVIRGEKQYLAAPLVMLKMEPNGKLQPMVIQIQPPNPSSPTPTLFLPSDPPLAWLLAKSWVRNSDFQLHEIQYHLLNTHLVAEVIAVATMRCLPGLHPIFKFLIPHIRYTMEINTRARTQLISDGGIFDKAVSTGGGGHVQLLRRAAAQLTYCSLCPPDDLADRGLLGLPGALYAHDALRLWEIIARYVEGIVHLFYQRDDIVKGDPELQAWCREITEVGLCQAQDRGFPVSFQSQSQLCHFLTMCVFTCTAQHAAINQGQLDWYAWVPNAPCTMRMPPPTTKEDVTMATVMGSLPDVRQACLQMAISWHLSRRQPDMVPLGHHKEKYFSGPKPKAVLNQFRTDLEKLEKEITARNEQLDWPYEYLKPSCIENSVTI
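Purified human 12hLO at 150 nM in 25 mM Hepes, 0.01% Triton X-100, pH 7.0, preincubated 15 min at room temperature with compound. Reaction started with 40 uM arachidonic acid, 30 min at room temperature. Hydroperoxide measured by Fe-xylenol orange, 573/405 nm absorbance ratio.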
TDP1 cell CPT: growth inhibition of DT40 Tdp1-/-;hTDP1 cells with camptothecin (screen for TDP1 inhibitors) | chicken DT40 Tdp1-/-;hTDP1 cells + 20 nM CPT, ATP luminescence, 48 h | AID 686979 | Potency, µM (titrated, usually from 46.2 µM), usual class: inhibitors | 12% of 420,000 active; also: nearly all actives have a fitted effect of over 55% in size
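Chicken DT40 Tdp1-/- cells complemented with human TDP1, 400 cells/well, exposed to compounds plus 20 nM camptothecin for at least 48 h at 37 C; viability read as ATP content by CellTiter-Glo luminescence.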
IL1B secr inh: inflammasome signaling inhibition, IL-1 beta readout; THP-1 LPS/ATP IL-1B secretion, AlphaLISA, 16 h; stronger effect = lower value; activity change, % at 57.5 µM; 4.7% of 360,000 active; in the data active = activity change below about -50%; inconclusive = mostly about -30% to -49%
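Secreted IL-1B measured by AlphaLISA bead assay after 16 h compound exposure of THP-1 cells; compounds (final up to 57.5 uM) added 1 h before LPS (250 ng/mL) and ATP (1.25 mM) stimulation; lower signal means less secretion.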
Each line names hits and unclear results; the compound was inactive in the other large screens. This is one part of a sample in which hits are shown more often than they occur. Unless noted, calls follow the shape of the dose curve; as a rule, active = well fitted curve in the direction sought with a large enough effect; inconclusive = small, poorly fitted or top-dose-only effect, or another doubt; inactive = no such curve, though single readings can be large; an effect the other way counts as inactive or inconclusive.

Cc1onc(-c2ccccc2)c1C(=O)Nc1nnc(COc2ccc(Cl)cc2)s1	TDP1 cell noCPT 8.2µM, HT1080 IDH1KD tx inconclusive, HT1080NT lethal inconclusive, TDP1 cell CPT 5.8µM (no result: 12-LOX inh)
CCN1C(=O)/C(=C/c2nc3ccccc3c(=O)n2-c2ccccc2)c2ccccc21	TDP1 cell noCPT 18µM, TDP1 cell CPT 21µM (no result: IL1B secr inh)
COc1ccc(-c2cn(-c3ccc(C)c(C)c3)c(=S)[nH]2)cc1OC	TDP1 cell noCPT 16µM, 12-LOX inh 28µM
O=C(Cc1ccccc1)Nc1nc(-c2cccs2)cs1	HT1080 IDH1KD tx inconclusive, TDP1 cell CPT inconclusive
CCCCC(=O)OC1=C(C(=O)c2ccccc2)N(CC)S(=O)(=O)c2ccccc21	TDP1 cell noCPT 7.3µM, TDP1 cell CPT 21µM (no result: HT1080 IDH1KD tx, HT1080NT lethal, IL1B secr inh)
CCCC[C@@H]1CNC(=O)C(=O)N1CCCC	12-LOX inh inconclusive
CCCc1nc(SCc2cccnc2)c2c(=O)n(C)c(=O)n(C)c2n1	TDP1 cell noCPT 16µM, TDP1 cell CPT inconclusive
Cc1cccc(N2CCN(C(=O)CCc3nnc4n(CC(C)C)c(=O)c5ccccc5n34)CC2)c1C	TDP1 cell noCPT inconclusive (no result: HT1080 IDH1KD tx, HT1080NT lethal, IL1B secr inh)
C=CCn1c(Oc2ccc(OC)cc2)nc2c1c(=O)n(C)c(=O)n2C	none (no result: TDP1 cell noCPT, HT1080 IDH1KD tx, HT1080NT lethal, TDP1 cell CPT, IL1B secr inh)
CCN1CCN(C(=O)C2CCN(Cc3cc(Cl)ccc3O)CC2)CC1	HT1080NT lethal inconclusive, 12-LOX inh inconclusive, IL1B secr inh -77.1
Cc1nnc2n1CCC(NC(=O)CCCc1c[nH]c3ccccc13)CC2 (stereo not given)	none (no result: TDP1 cell noCPT, HT1080 IDH1KD tx, HT1080NT lethal, TDP1 cell CPT, IL1B secr inh)
NC(Cc1ccc(C(F)(F)F)cc1)c1csc(NC(=O)NCCc2ccccc2)n1 (stereo not given)	TDP1 cell noCPT 13µM, HT1080 IDH1KD tx 18µM, HT1080NT lethal 23µM, 12-LOX inh inconclusive, TDP1 cell CPT 12µM, IL1B secr inh -101
CC(C)(C)NC(=S)NC(=O)C12CC3CCC(CC(C3)C1)C2	TDP1 cell noCPT inconclusive, 12-LOX inh 22µM, TDP1 cell CPT inconclusive
CCc1ccc(C(=O)c2cn(CC(=O)Nc3ccc4c(c3)OCO4)c3ccc(Cl)cc3c2=O)cc1	TDP1 cell noCPT inconclusive, TDP1 cell CPT inconclusive (no result: HT1080 IDH1KD tx, HT1080NT lethal, IL1B secr inh)
O=C(CCC(=O)OCc1ccc([N+](=O)[O-])cc1Cl)Nc1ccccc1	none
COc1ccc(NC(=O)c2c(-c3ccccc3)oc3ccc(OC)cc23)cc1	none (no result: TDP1 cell noCPT, HT1080 IDH1KD tx, HT1080NT lethal, TDP1 cell CPT, IL1B secr inh)
CC(=O)NC(C)C(=O)NC(C)c1cccc(Cl)c1 (stereo not given)	none (no result: TDP1 cell noCPT, HT1080 IDH1KD tx, HT1080NT lethal, TDP1 cell CPT, IL1B secr inh)
COc1ccc(NC(=O)c2oc3ccc(S(=O)(=O)N4CCC5(CC4)OCCO5)cc3c2C)cc1Cl	TDP1 cell noCPT 9.2µM, TDP1 cell CPT 8.2µM (no result: HT1080 IDH1KD tx, HT1080NT lethal, IL1B secr inh)
CCOc1ccccc1NC(=S)NC(=O)CCCOc1ccc(Cl)cc1Cl	TDP1 cell noCPT inconclusive, HT1080 IDH1KD tx inconclusive, HT1080NT lethal 11.2µM, 12-LOX inh inconclusive
CCOC(=O)C(C)NC(=O)NCCC1CCN(C(=O)Nc2cccc(Cl)c2)CC1 (stereo not given)	none (no result: TDP1 cell noCPT, HT1080 IDH1KD tx, HT1080NT lethal, TDP1 cell CPT, IL1B secr inh)
COCCNC(=O)COC(=O)c1cc(C)nc2ccccc12	none (no result: TDP1 cell noCPT, HT1080 IDH1KD tx, HT1080NT lethal, TDP1 cell CPT, IL1B secr inh)
COc1ccccc1N1CCN(c2ncnc3c2oc2ccccc23)CC1	TDP1 cell noCPT 5.2µM, HT1080 IDH1KD tx inconclusive, HT1080NT lethal inconclusive, TDP1 cell CPT 3.7µM
CCc1noc(-c2cccn3c(CNC(=O)c4ccccc4F)nnc23)n1	none (no result: TDP1 cell noCPT, HT1080 IDH1KD tx, HT1080NT lethal, TDP1 cell CPT, IL1B secr inh)
COc1ccc([S+](=O)([O-])c2nnn3c2nc(N2CCCCC2)c2ccccc23)cc1	none (no result: TDP1 cell noCPT, HT1080 IDH1KD tx, HT1080NT lethal, TDP1 cell CPT, IL1B secr inh)

High-throughput results (PubChem)
